aDG glyco act: activators of alpha-DG glycosylation, primary screen, uHTS, Pro5-aDG cells, AlphaScreen | actives 0.22% (n = 360,000) | activation, % at 10 µM | alpha-DG glycosylation AlphaScreen (IIH6); 0% Pro5, 100% B10-LARGE cell signal | AID 624168, 2012;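 active means activation of at least 8% versus controls, or a plate z-score of at least 8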;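 further: Pro5 are CHO cells carrying HIG-tagged alpha-DG that lacks glycosylation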
NR3A LBD binder: binders of NR3A ligand-binding domain, primary screen, biophysical, differential scanning fluorimetry, uHTS; Glutamate receptor ionotropic, NMDA 3A (GRIN3A) ligand-binding domain; NR3A LBD differential scanning fluorimetry, Tm shift; 0% = protein alone, 100% = glycine-bound protein; Tm shift relative to glycine control, % at 25 µM; actives 2.5% (n = 340,000);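 active means melting temperature shift of at least 10% of the positive control shift, at one fixed dose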
ADAM10 inh: human ADAM10 inhibitors, primary screen, biochemical, QFRET, HTS. Disintegrin and metalloproteinase domain-containing protein 10 (Homo sapiens), O14672. recombinant ADAM10, EDANS/DABCYL FRET peptide cleavage, 3 h. inhibition, % at 7 µM. actives 0.62% (n = 370,000);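 active means inhibition above a per-campaign cutoff equal to the mean of compounds falling between control-based bounds plus 3 SD, cut at about 20% in these data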;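 further: 0% = DMSO wells while the 100% control is not disclosed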
FAS TE block: FAS thioesterase domain inhibitors, primary screen, biochemical, fluorescence intensity, uHTS; Fatty acid synthase (Homo sapiens), P49327; recombinant FAS-TE, OMFH fluorogenic substrate, fluorescence endpoint; inhibition, % at 15 µM; actives 0.67% (n = 360,000);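 active means compounds whose normalised, plate-corrected inhibition of enzyme fluorescence in the single-dose primary screen is 50% or more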;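 further: 0% = DMSO with enzyme and 100% = substrate without enzyme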
ADAM17 inh: ADAM17 inhibitors, primary screen, biochemical, QFRET. recombinant ADAM17, EDANS/DABCYL FRET peptide cleavage. inhibition, % at 6.95 µM. actives 0.83% (n = 370,000). AID 720648, 2013;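 active means inhibition above the mean of compounds lying between control limits plus 3 SD, set per campaign, cut at about 8.5% in these data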;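 further: 0% = DMSO-only wells as the low control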
Target sequence (P78536 215-824 limits assumed): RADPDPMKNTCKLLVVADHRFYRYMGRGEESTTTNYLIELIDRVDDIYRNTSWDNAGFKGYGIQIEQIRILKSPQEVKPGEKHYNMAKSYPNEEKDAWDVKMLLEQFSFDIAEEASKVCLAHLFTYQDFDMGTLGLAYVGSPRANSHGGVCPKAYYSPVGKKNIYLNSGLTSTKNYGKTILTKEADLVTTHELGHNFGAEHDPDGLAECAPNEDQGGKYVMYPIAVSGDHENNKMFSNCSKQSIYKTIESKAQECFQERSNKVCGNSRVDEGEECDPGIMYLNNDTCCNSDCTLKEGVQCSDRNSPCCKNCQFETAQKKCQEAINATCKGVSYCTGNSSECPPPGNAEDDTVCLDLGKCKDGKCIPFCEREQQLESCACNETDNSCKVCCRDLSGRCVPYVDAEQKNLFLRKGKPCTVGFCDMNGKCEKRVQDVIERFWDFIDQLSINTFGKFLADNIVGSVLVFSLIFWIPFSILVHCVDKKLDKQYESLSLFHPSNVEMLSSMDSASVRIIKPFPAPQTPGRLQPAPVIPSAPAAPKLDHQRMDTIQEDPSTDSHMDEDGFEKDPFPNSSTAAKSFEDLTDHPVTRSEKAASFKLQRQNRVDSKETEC
An asterisk follows results filed as active; x = no result given; ! = not confirmed by another sample. In the library only some 4% were active in any assay of this set; here they are far more common.

SMILES | aDG glyco act | NR3A LBD binder | ADAM10 inh | FAS TE block | ADAM17 inh
CC(=O)N1CCN(C(=O)c2cccc(S(=O)(=O)N3CCN(c4ccccc4)CC3)c2)CC1 | 0 | 1 | 0 | -4 | 0
COc1cc2c(cc1NC(=O)Nc1ccccc1)oc1ccccc12 | 0 | 16* | -56 | 38 | -15
CC(C)(C)C(=O)NNc1nc(-c2ccccc2)c2cc(Br)ccc2n1 | 0 | -2 | 1 | 3 | 0
CCOc1ccc(S(=O)(=O)Nc2ccccc2C(=O)N/N=C/c2c(OC)ccc3ccccc23)cc1 | 0 | 22* | 4 | 46 | 4
CCn1c(NC(=O)c2ccccc2)nc2ccccc21 | 0 | -1 | -14 | 1 | -4
CN1CCN(c2ccccc2NC(=O)c2cc3c(s2)-c2ccccc2OC3)CC1 | 0 | -2 | -11 | 1 | -6
O=[N+]([O-])c1ccc(N(CC(O)CN2CCCCC2)S(=O)(=O)c2ccccc2)cc1 (configuration not stated) | 0 | 0 | 1 | -5 | -5
COCCNC(=O)CN(c1ccc(C)cc1)S(=O)(=O)c1ccccc1 | 2 | -7 | 5 | -5 | -4
Cc1ccc(NC(=O)CCCSc2nc3ccccc3[nH]2)cc1 | 1 | -4 | -2 | -3 | 1
COc1cc(C(C)=O)ccc1Oc1cnccn1 | 0 | 0 | 6 | -4 | -4
O=c1c(O)c(-c2ccc(O)c(O)c2)oc2cc(O)cc(O)c12 | 0 | 22* | 6 | 22 | -3
CCS(=O)(=O)c1nc2ccccc2n1Cc1ccccc1Cl | 0 | 2 | -10 | 5 | 4
O=c1cc(-c2ccc(O)cc2)oc2c(-c3c(O)cc(O)c4c(=O)cc(-c5ccc(O)cc5)oc34)c(O)cc(O)c12 | 0 | 21* | -1 | 20 | 2
O=C(CSc1nc2[nH]ncc2c(=O)[nH]1)Nc1ccc(Cl)cc1 | 0 | 25* | 1 | -12 | 1
O=C(Nc1ccc2c(c1)Cc1ccccc1-2)c1ccco1 | 1 | 22* | -6 | 13 | -4
CCCc1nn(C)c(C(=O)Nc2cccc(CC)c2)c1Cl | 1 | 12* | 0 | 11 | 5
O=C(Nc1ccc(-c2nc3ccccc3o2)cc1)c1cccnc1 | 0 | 25* | 0 | 2 | 1
COc1cc2[nH]c(=S)nc(NCc3cccc(Cl)c3)c2cc1OC | 0 | -14 | -24 | 14 | -7
O=C(Nc1ccc(NC(=O)c2ccc3c(c2)OCCO3)cc1)c1ccccc1 | 0 | 12* | -5 | 1 | -4
CCOC(=O)c1sc(NC(=O)Nc2ccc(Cl)cc2)nc1C | 1 | 28* | -13 | 2 | 5
O=C(c1ccccc1)N1CCN(c2ccc([N+](=O)[O-])c(NCc3cccnc3)c2)CC1 | 0 | -1 | 7 | -1 | -1
COCCNC(=O)CN(C(=O)CCC(=O)Nc1ccccn1)c1ccc(C)cc1 | 0 | 2 | -1 | -4 | -4
O=C(Nc1ccc(NC(=O)c2cccs2)cc1)c1ccccc1 | 0 | 16* | -15 | -1 | -2
CCC(C(=O)NCc1cccs1)n1nc(C)n2c(cc3occc32)c1=O (configuration not stated) | 0 | 2 | -5 | -4 | -3
Cc1nc2ccc(-n3ccc(=O)cc3)cc2s1 | 0 | 2 | -1 | -8 | 2
SMILES | aDG glyco act | NR3A LBD binder | ADAM10 inh | FAS TE block | ADAM17 inh
C=CCOc1ccc(/C=C/C(=O)OCC(=O)N2CCN(S(=O)(=O)c3ccc(C)cc3C)CC2)cc1 | 0 | 19* | -7 | 2 | -5
Cc1ccccc1OCC(=O)OCC(=O)c1ccc(OCc2ccccc2)cc1 | 0 | 25* | 1 | 19 | 1
Cc1nn(Cc2ccc([N+](=O)[O-])cc2)c(=O)n1-c1ccccc1 | 0 | -2 | 2 | 20 | 2
COCCn1ccc2c(OCC(=O)Nc3cc(OC)ccc3OC)cccc2c1=O | 0 | -1 | -9 | 6 | -4
Cc1ccc2nc(N/N=C/c3ccccc3F)nc(-c3ccccc3)c2c1 | 0 | 13* | -39 | 42 | -14
COc1ccc(NC(=O)c2ccc(-c3ccc(C(C)=O)cc3)o2)cn1 | 0 | 27* | -291 | -6 | -78
Cc1ccc(N2C(=O)[C@@H]3[C@H](C2=O)[C@H]2C=CC=NN2[C@@H]3C(=O)Nc2ccc(Cl)cc2)cc1 | 0 | -2 | -20 | -7 | 5
O=C(O)c1ccccc1N=Nc1c(O)[nH]c2ccc([N+](=O)[O-])cc12 | 0 | 27* | x | -4 | x
Nc1cc(S(=O)(=O)N2CCOCC2)ccc1N1CCOCC1 | 0 | 8 | -10 | -6 | 4
COc1ccc2[nH]c(-c3ccccc3)cc2c1 | 0 | 12* | -397 | 10 | -203
O=C(Nc1cccc(S(=O)(=O)Nc2ccc(Cl)cc2)c1)c1ccc(Cl)nc1 | 5 | 21* | 31* | 42 | 8
COc1ccc(-c2c(-c3cccc(C)c3)oc3ccc(-c4ccc5c(c4)OCO5)cc23)cn1 | 0 | -5 | 3 | 32 | -2
CCOC1=C2[C@@H](CN(S(=O)(=O)c3ccc(C)cc3)[C@H]2c2ccccc2F)[C@H]2C(=O)N(c3ccccc3)C(=O)[C@H]2C1 | 0 | x | -17 | 32 | -1
CC(C)(C)N1C(=O)c2ccc(C(=O)Nc3ccc(-c4nc5ccccc5[nH]4)cc3)cc2C1=O | 0 | 35* | -2 | -14 | -1
CCOc1ccc(NC(=O)CC2C(=O)N(C)C(=S)N2Cc2ccco2)cc1 (configuration not stated) | 0 | 17* | 1 | -6 | -3
COc1cccc(NC(=S)N2CCC(NC(=O)C3CCCCC3)CC2)c1 | 0 | 0 | -1 | -5 | 0
Cc1ccc(OCCC(=O)OCC(=O)N2CCN(S(=O)(=O)c3ccc(C)cc3)CC2)cc1 | 0 | 1 | 0 | 17 | -4
COC(=O)[C@]1(CC(C)C)N[C@H](c2ccc(-c3ccc4c(c3)OCO4)cc2)[C@@H]2C(=O)N(C)C(=O)[C@@H]21 | 0 | 1 | -10 | 31 | -6
COc1ccc(NC(=O)c2cc(-c3cc(C)ccc3O)n[nH]2)cc1Cl | 0 | 326* | 17 | -9 | -1
CN1CCN(S(=O)(=O)c2ccc(Cl)cc2)CC1 | 0 | 14*! | -9 | -6 | 2
NS(=O)(=O)c1ccc(N/N=C/c2ccc(O)c(O)c2O)c([N+](=O)[O-])c1 | 0 | -5 | 9 | 5 | 1
